Laboratory results: PubChem BioAssay (NCI)
This is part of a sample that, as a whole, favours compounds with a hit. Of some 83,000 tested, about 20% had one in any assay.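 Results are percent growth after 48 hours of single-concentration exposure. 100 means growth as in untreated cells, lower positive values show inhibition; negative values down to -100 show cell death.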 Unmarked numbers belong to inactive results. Active and inactive are the calls of the source.

These compounds were tested on M14 melanoma (assay: NCI-60 one-dose screen, 48 h (100 = growth as untreated, 0 = no growth, -100 = all killed)). Conditions: 10 µM unless noted.
Experimental: Growth inhibition of the M14 human tumor cell line is measured as a screen for anti-cancer activity. Cells are grown in 96 well plates and exposed to the test compound for 48 hours. Compounds are tested at a single concentration, which is 10^-5 M for most compounds. The reported endpoint is percent growth (GI% or GIPRCNT), where numbers from 0 - 100% represent growth inhibition, and numbers from -100% - 0 represent cell death. For example, a value of 40 represents 60% growth inhibition. A value of 0 means no net growth occurred over the course of the experiment. A value of -40 indicates 40% of cells at the beginning of the experiment died by the end of the experiment. A value of -100 means all cells are dead at the end of the experiment.
NCI-60 Human Tumor Cell Lines Screen was performed using the standard one-dose NCI protocol, which is described in more detail at https://dtp.cancer.gov/discovery_development/nci-60/default.htm.
Compounds with GIPRCNT values below 10 were considered active. Activity score was based on GIPRCNT using the following formula: […]
Score is 0 for GIPRCNT values of 100 or above, 50 for GIPRCNT values of 0, and 100 for GIPRCNT values of -100.
`Cc1ccc(N=CNN=C(N)N)cc1` showed a growth of 103%.
`Nc1ncnc2c1N=C(c1ccc(F)cc1)CC(c1sc(Cl)nc1Cl)N2` (stereo not given) was tested, and the growth was 109%.
In the case of `C#CC[C@@H]1C[C@]2(C)[C@H]3CC[C@@H]4[C@H]5C(C(=C)C)CC[C@]5(C(=O)NCCCCCCCCN)CC[C@@]4(C)[C@]3(C)CC[C@H]2C(C)(C)[C@H]1OC(C)=O` (stereo not given in full), the growth is reported as 102%.
With `Clc1cc(Br)ccc1-c1ccc(CNCC2CCNCC2)o1` the growth was 55.2%.
For `CC(=O)c1nn(-c2ccccc2)/c(=N\N=C\c2coc3ccc(F)cc3c2=O)s1`, the growth was 93.5%.
For `NS(=O)(=O)c1ccc(N2N=C(c3ccc(Br)cc3)CC2c2cn(-c3ccccc3)nc2-c2ccc(Cl)cc2)cc1` (stereo not given), the growth was 83.7%.
`O=C1/C(=C\c2cccn2C(=O)c2ccccc2)c2ccccc2N1c1c(Cl)cccc1Cl` gave a growth of 76%.
For `COc1ccccc1/C=N\NC(=S)Nc1ccc(F)cc1`, the growth was 48.4%.
`CCCN(CCC)CC(O)COc1ccccc1C(=O)Nc1ccccc1` (stereo not given) showed a growth of 69.3%.
`CCCCCCCCCCCCCCCCS(=O)(=O)Nc1cc(C(=O)NN)cc(C(=O)NN)c1` was tested, and the growth was 88%.
`COc1cc(/C=C/C(=O)c2c(C)nc3ccccc3c2C)ccc1OCCCOc1cc2c(cc1OC)C(=O)N1CCC[C@H]1C=N2` was tested, and the growth was -45.2% (active).
Compound `CC(=O)OC1Oc2cc(C)c(C)cc2-c2oc(=O)c(-c3ccc(F)cc3)cc21` (stereo not given) has a growth of 38.5%.
For `Cc1cc(C)c([O-])c(CN(C)CCN(C)Cc2cc(C)cc(C)c2[O-])c1.O=C([O-])c1cccc(C(=O)[O-])n1.[Ti+4]`, the growth was -49.8% (active).
Compound `CC1=NOCC(=O)N1` has a growth of 103%.
`CCOc1c(C#N)c2c(N)ncnc2n1C1OC(CO)C(O)C1O` (stereo not given) was tested, and the growth was 35%.
Work on `C=CCN(CCOC(=O)c1ccc([N+](=O)[O-])cc1)CCOC(=O)c1ccc([N+](=O)[O-])cc1` yielded a growth of 105%.
With `C=C1NC(=O)C(C(C)CC)NC(=O)C2CSCC(NC(=O)CCC(=O)O)C(=O)NC(Cc3ccccc3)C(=O)NC(C)C(=O)NC(CC(C)CC)C(=O)NC(C(=O)NC(Cc3ccccc3)C(=O)N3CCCC3C(=O)N2)C(C)OC(=O)C(CO)NC(=O)C(C(O)COC)N(C)C(=O)C(C(C)C)NC(=O)C(CC(C)CC)NC1=O` (stereo not given) the growth was 5.52% [6 µM] (active).
`CCOC(C)(c1ccc(Cl)cc1)C1CCNCC1` (stereo not given) showed a growth of 86.6%.
For `CCN(CC)CCNc1c(C)cc(CO)c(Cl)c1C`, the growth was 110%.
For `CC(=O)c1c(O)c(C)c(O)c2c1OC1=CC(=O)/C(=C(/C)N)C(=O)C12C` (stereo not given), the growth was 93.6%.
Work on `COc1cc(Cn2c(-c3ccccc3)cc3c2-c2oncc2CC3)cc(OC)c1OC` yielded a growth of 21.9%.
With `O=C(C(Br)C(Br)c1ccccc1)C(Br)C(Br)c1ccccc1` (stereo not given) the growth was 1.62% (active).
`CCCCn1c(C)nc2ccc(Nc3nc(Cl)nc4nc[nH]c34)cc21` showed a growth of 68.3%.
In the case of `CCCCn1c(-c2ccc(F)cc2)nc2cc(OC)c(OC)cc2c1=O`, the growth is reported as 127%.
`Cc1ccc(-c2cnc3sc4ccc(Cl)cc4n23)cc1` was tested, and the growth was 100%.
In the case of `CC(CN1CCN(CCOCCO)CC1)CN1c2ccccc2Sc2ccc(Cl)cc21` (stereo not given), the growth is reported as 5.98% (active).
`COc1ccc(/C(=C\c2cc(OC)c(OC)c(OC)c2)C(=O)N2CCCNCC2)cc1` was tested, and the growth was 105%.
`CN1CCN(c2ccc(N3Cc4ccccc4OC4=C3C(=O)c3c(O)ccc(O)c3C4=O)cn2)CC1` was tested, and the growth was -76.8% (active).
With `CC(C)N=C1CCCC1C(=S)SSC(=S)C1CCCC1=NC(C)C` (stereo not given) the growth was 64.4%.
Compound `N#Cc1c(N)c(C(=O)c2ccc3c(c2)OCCO3)n2c1CCCC2` has a growth of 19.4%.
`FC(F)(F)C1=NNC(c2ccc3ccccc3c2)=NN1` gave a growth of 98.3%.
With `Cc1ccc(Nc2nc(NCCO)c3ccccc3n2)cc1C` the growth was 24.4%.
In the case of `COC(=O)C(C)NC1=C(Cl)C(=O)C(NC(C)C(=O)OC)=C(Cl)C1=O` (stereo not given), the growth is reported as 103%.
Compound `COc1ccc(C2=Nn3c(nnc3-c3ccc(Cl)cc3N)SC2)cc1` has a growth of 107%.
`O=C(Cn1nncc1CN1C(=O)CSC1=O)Nc1ccc(F)cc1` was tested, and the growth was 102%.
For `O=C(C=P(c1ccccc1)(c1ccccc1)c1ccccc1)CCl`, the growth was -61.5% (active).
In the case of `CCN(CC)CCC(CNc1ccnc2cc(Cl)ccc12)c1ccc(O)cc1` (stereo not given), the growth is reported as 6.04% (active).
`CCOCC(O)(c1ccc(Cl)cc1)c1ccc(Cl)cc1` gave a growth of 114%.
With `CC(C)[C@H](CN)NC[C@H](C)NS(=O)(=O)c1ccc(C(C)(C)C)cc1` the growth was 97.3%.
Work on `COc1ccc(NC(=O)c2ccc(C(F)(F)F)nc2Nc2ccc(Cl)cc2C)cc1Cl` yielded a growth of 34.2%.
